Screen size: about 220,000 compounds; about 830 (0.38%) were called active. Only a sample is shown. Entries with a potency or affinity are not part of this list. A number with no mark means an inactive call.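 Rule for the calls: active = compound inhibiting the enzyme by more than half at any dose during confirmatory dose-response retesting; inconclusive = strong single-dose inhibitors picked by rank but not retested; inactive = the rest.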

Chain of Leucine aminopeptidase (Plasmodium falciparum (isolate 3D7)) (Q8IL11 whole entry, looked up): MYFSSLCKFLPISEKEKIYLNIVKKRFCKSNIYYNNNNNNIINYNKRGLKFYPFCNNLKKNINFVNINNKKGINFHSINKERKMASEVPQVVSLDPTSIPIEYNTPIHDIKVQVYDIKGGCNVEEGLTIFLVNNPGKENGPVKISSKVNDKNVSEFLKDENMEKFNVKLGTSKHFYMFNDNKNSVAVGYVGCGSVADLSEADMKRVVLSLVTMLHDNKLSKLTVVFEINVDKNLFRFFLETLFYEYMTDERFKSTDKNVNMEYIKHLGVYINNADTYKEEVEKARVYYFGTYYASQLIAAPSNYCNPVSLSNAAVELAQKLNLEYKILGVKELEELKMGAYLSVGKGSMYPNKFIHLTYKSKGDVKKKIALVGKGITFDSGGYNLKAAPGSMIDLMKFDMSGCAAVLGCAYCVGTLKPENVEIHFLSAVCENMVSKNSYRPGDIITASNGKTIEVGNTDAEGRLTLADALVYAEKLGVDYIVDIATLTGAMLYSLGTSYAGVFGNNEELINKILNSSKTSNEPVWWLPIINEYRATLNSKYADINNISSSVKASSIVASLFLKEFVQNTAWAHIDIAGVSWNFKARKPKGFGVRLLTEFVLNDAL

This assay addresses Leucine aminopeptidase (Plasmodium falciparum (isolate 3D7)) (UniProt Q8IL11). The assay can be described thus: P. falciparum M17LAP inhibitors, primary screen, biochemical, fluorogenic H-Leu-NHMec substrate, 1536-well (AID 1619).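 Note: plate controls were full reaction with DMSO carrier for no effect and no enzyme background for full effect.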 The following applies: recombinant M17LAP, H-Leu-NHMec fluorogenic kinetic assay; at 30 µM; stronger effect = higher value.
For `Cc1ccccc1OCCCCn1c(CO)nc2ccccc21`, the inhibition (commonly the drop in the measured response relative to a control, in per cent) was 5.4%.

As to `CN(Cc1ccccc1)C(=O)Cn1c(=O)oc2cc(S(=O)(=O)NCc3ccccc3)ccc21`, the inhibition is -8.79%.

As to `Nc1cc(=O)[nH]c(SCC(=O)Nc2ccc(S(=O)(=O)N3CCCCC3)cc2)n1`, the inhibition is 10.7%.

As to `CCOc1ccc(N2C(=O)CC(NCCc3ccncc3)C2=O)cc1` (centres undefined), the inhibition was 3.75%.

`CN1CC(=O)N(CCOc2ccccc2)C1=O`: the inhibition is 5.27%.

Turning to `CN1CCN(c2ccccc2NC(=O)c2cccc([N+](=O)[O-])c2)CC1`, the inhibition was -3.18%.

Turning to `C/C(=N/NC(=O)Cn1nc2ccccc2n1)c1ccc(F)cc1`, the inhibition was 13.8%.

`CC(C)c1nc(SCC(=O)N2CCCc3ccccc32)c2c(=O)n(C)c(=O)n(C)c2n1`: the inhibition is -8.79%.

On to `Cc1c(CN2CCC(CO)(CC3CCCCO3)CC2)cnn1C` (centres undefined), for which the inhibition is -3.19%.

As for `Cc1ccc(OCC(=O)N2N=C(C(F)(F)F)CC2(O)C(C)(C)C)cc1C` (centres undefined), the inhibition was -0.9%.

As to `CCCCSc1nc(O)cc(=O)n1CC`, the inhibition is 16%.

Regarding `Cc1ccc(S(=O)(=O)Nc2nc(C)c(C(=O)NN)s2)cc1`, the inhibition was 18.9%.

For `CCOC(=O)c1sc(NS(=O)(=O)c2ccccc2)nc1C`, the inhibition is 23.4%.

Take `Cc1ccc(C(=O)Nc2ccc(F)cc2)o1`: the inhibition was 7.81%.

As for `O=C(O)CCCCCNS(=O)(=O)c1ccc2c(c1)OCCO2`, the inhibition was -3.71%.

Take `O=C(Nc1ccc2c(c1)OCCO2)C1CC1c1ccccc1` (centres undefined): the inhibition is -1.74%.

On to `O=C(Nc1ccc2c(c1)OCCO2)C1CCC1`, for which the inhibition was -5.9%.

Take `O=C(O)CCNc1ccc2c(c1)OCCO2`: the inhibition is 13.7%.

For `O=C(Nc1ccc2c(c1)OCCO2)NC1CCCCC1`, the inhibition was 53.6%.

Regarding `CC1=C(C)CC(C(=O)Nc2ccc3c(c2)OCO3)C(C(=O)O)C1` (centres undefined), the inhibition was 8.14%.

Consider `O=C(c1cc(-c2ccc(F)cc2)on1)N1CCCc2ccccc21`, for which the inhibition is 1.4%.

`CCCCOCCCNC(=O)C1CCCCC1`: the inhibition is -2.13%.

Regarding `C=CCn1cnc2c(nnn2-c2ccc(Cl)cc2)c1=O`, the inhibition was 1.25%.

`Cc1c(Cl)cccc1NC(=O)CSCC(N)=O`: the inhibition is -1.74%.

For the molecule `Cc1c(Cl)cccc1NC(=O)CSC(N)=O`, the inhibition is 3.23%.

`CCCCc1ccc(NC(=O)CC(C)=O)cc1`: the inhibition was 7.92%.

With `O=C(CSCc1cc(=O)[nH][nH]1)Nc1ccc(F)cc1`, the inhibition was 5.96%.

On to `O=C(Nc1ccc(F)cc1F)N1CCC(c2nc3ccccc3o2)CC1`, for which the inhibition is 2.14%.

Turning to `CCOCCCn1c(=S)[nH]c2cc(C(=O)NCC(OC)OC)ccc2c1=O`, the inhibition was 1.45%.

Regarding `Cc1cc(OCC(=O)N2CCOCC2)ccc1NC(=O)C1CCCCC1`, the inhibition was 5.24%.

As to `O=C(OCC(=O)N1CCN(C(=O)c2ccco2)CC1)c1ccccc1OCc1ccccc1`, the inhibition is 7.24%.

Regarding `NC(=O)COC(=O)c1ccccc1OCc1ccccc1`, the inhibition is 13.1%.

In the case of `CC(c1ccccc1)n1c(-c2cccs2)nc2c(c(=O)c3ccccc3n2C)c1=O` (centres undefined), the inhibition is 7.83%.

Consider `CCOc1ccc(C(C(=O)Nc2ccc(F)cc2)N(C(=O)Cn2nnc3ccccc32)C2CC2)cc1` (centres undefined), for which the inhibition was 6.8%.

As to `CC1CCC2(CC1)NC(=O)N(CC(=O)NC(=O)Nc1ccc3c(c1)OCCO3)C2=O` (centres undefined), the inhibition was 2.34%.

As for `O=C(CN1CCCCC1)Nc1ccc(N2CCCCCC2)cc1`, the inhibition is 43.3%.

For the molecule `CC1CCC2(CC1)NC(=O)N(CC(=O)Nc1ccc3c(c1)CCC3)C2=O` (centres undefined), the inhibition is -3.16%.

Regarding `CC1CCCCN1CC(=O)Nc1ccc(N2CCCCCC2)cc1` (centres undefined), the inhibition is 37.6%.

As for `O=C(CN1C(=O)C2C3C=CC(C3)C2C1=O)Nc1ccc(F)cc1` (centres undefined), the inhibition was -2.69%.

Turning to `CC1CCCCC12NC(=O)N(CC(=O)Nc1ccc(N3CCOCC3)cc1)C2=O` (centres undefined), the inhibition was 22%.

Turning to `O=C(CN1C(=O)NC2(CCCCC2)C1=O)Nc1ccc(N2CCOCC2)cc1`, the inhibition was 29.2%.

Take `O=C(CCN1C(=O)C2C3C=CC(C3)C2C1=O)Nc1ccc2c(c1)OCO2` (centres undefined): the inhibition is -8.11%.

Turning to `Cc1cccn2cc(CCNS(=O)(=O)c3cccc([N+](=O)[O-])c3)nc12`, the inhibition is -1.3%.

Regarding `COCCn1c(N)c(N(Cc2ccccc2)C(=O)c2ccc(C#N)cc2)c(=O)[nH]c1=O`, the inhibition was 1.64%.

As to `Cc1nn(C)c(Cl)c1C(=O)NC(C(=O)O)c1ccccc1` (centres undefined), the inhibition was -0.49%.

For `O=C(O)CSc1nc2ccccc2n1-c1ccccc1`, the inhibition was 6.57%.

For the molecule `C/C=C/Cn1c(Br)nc2c1c(=O)[nH]c(=O)n2C`, the inhibition was 6.95%.

For `O=C1c2ccccc2-c2cccc(C(=O)N3CCN(C(=O)c4ccccc4)CC3)c21`, the inhibition is 2.37%.

For `CC1=C(C(=O)N2CCOCC2)C(c2ccc(Br)cc2)NC(=S)N1c1ccccc1` (centres undefined), the inhibition is 1.22%.

Turning to `Nc1nonc1C(=Nc1ccc(Br)cc1)NO`, the inhibition is -2.77%.

`COc1ccc(NC(=S)N(Cc2ccc(C)cc2)Cc2ccccn2)cc1`: the inhibition was 4.2%.

Regarding `COc1ccc(-c2cc(C(F)(F)F)n3nc(C(=O)O)nc3n2)cc1`, the inhibition was 42.7%.

For the molecule `NC(=O)CSc1nccn1Cc1ccc(Cl)cc1`, the inhibition was -2.93%.

In the case of `O=C(COC(=O)c1cccs1)Nc1ccccc1`, the inhibition was 4.15%.

As to `CCN(c1ccc(NC(=O)COC(=O)c2cccs2)cc1)C(C)C`, the inhibition is 38.8%.

In the case of `CNC(=S)N1N=C(c2ccc(C)cc2)CC1c1ccc(Cl)cc1` (centres undefined), the inhibition is 5.37%.

Turning to `CCOc1[nH]n(-c2ccccc2)c(=O)c1C=Nc1ccc(F)cc1F`, the inhibition is 2.5%.

Turning to `CCOC(=O)N1CCN(C(=O)/C(=C/c2cccs2)NC(=O)c2cccs2)CC1`, the inhibition is 16.7%.

Turning to `CCn1c(=S)[nH]c2sc3c(c2c1=O)CCCCC3`, the inhibition was 3.46%.

As for `O=c1c2c3c(sc2[nH]c(=S)n1Cc1ccco1)CCC3`, the inhibition is -4.17%.

In the case of `O=C(COC(=O)c1ccccc1OCc1ccc(Cl)cc1)NC1CC1`, the inhibition is -0.6%.

For the molecule `Cc1ccc(COc2ccsc2C(=O)O)cc1`, the inhibition is -3.31%.

With `O=C(O)c1sccc1OCc1ccccc1`, the inhibition was -1.01%.

Regarding `COc1ccc(C(=O)CSc2n[nH]c(-c3ccncc3)n2)cc1[N+](=O)[O-]`, the inhibition is -7.99%.

The values are drawn from PubChem BioAssay AID1619 (SRMLSC, 2009).
